This passage reports PBM binding z-score results from the supplement of paper PMC6555819.

This assay has as its system PPARg:RXRa 30nM:10nM, anti-RXR (NR concentration 30 nM, RXRa partner concentration 10 nM). In words: PBM binding z-score (relative to random genomic background probes); higher = stronger binding; sequences stand for … in GC…GCGATTGACAGCGTAGAATGAAGG
In short, it runs like this: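 The probes on custom Agilent 4×180K protein-binding microarrays were double-stranded, with 34-nt variable regions bearing direct-repeat seeds, single-nucleotide variants, half-site ablations and random human genomic background sequences. Incubation lasted 1 h with ligand-free nuclear receptor dimers in PBS pH 7.4, 2% milk, 0.02% Triton X-100, 1 mM DTT, 0.2 mg/mL BSA and 0.4 mg/ml salmon testes DNA. Antibodies against each partner (one per run) detected bound dimers, and fluorescence scans were regression-normalized. Binding z-scores take the random background probes as reference.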
Take TCAGACACGTGAAGGTAACTCAGGTACGCAGTCG: the PBM binding z-score was determined as 3.41.

Sequence CCTACTGGGCCATTCAAAGGTCATTGATCATATG showed a PBM binding z-score of 1.44.

On to CGTCAAAGTTCAAGGTAACGTATCAGAAAGCAGC, for which the PBM binding z-score was determined as 1.86.

Sequence CCGTGTAGGTTATGGGGCATTCAGGCAACGGTGA registered a PBM binding z-score of 1.74.

On to CGTCCAAGGTCAATGCTAGGTCCGTGAAAGCATT, for which the PBM binding z-score turned out to be 0.655.

Regarding TCTTGTAGATCAAGCAGGTTACGAAAGCCTGAGT, the PBM binding z-score amounted to 2.5.

The sequence ATCTCTAGGTAAAGTTCAGTGCAAGATCGATAGA had a PBM binding z-score of 2.63.

AGTCAAAGTTCATCTAGGTGACGTAAGATATGCT displayed a PBM binding z-score of 3.53.

Consider CGTCCAAGATCAGAGAGGTCAGTGAATGCCGAGT, for which the PBM binding z-score is 0.00146.

CAGCCTAGGTCAGAGCCAGTATAGGAGGAACGTT had a PBM binding z-score of -0.211.

For GCTAGCTGGTCAGTAAAAGGTCACACACCGGTCG, the PBM binding z-score stood at 1.46.

Regarding TCTGCTAGCTCAACGATGGTCAGCTAATCTGCTA, the PBM binding z-score was found to be 1.25.

As for AGAATGAGGTTATACGTAGATTAGGGAAGAAAGT, the PBM binding z-score is 0.937.

In the case of TCTTGTAGATCAATTGAGGTTAAGAAAGTGCGCT, the PBM binding z-score stood at 2.94.

GGAACGAGGGCAACTTGATAGCAGAGTTTGATGG displayed a PBM binding z-score of -0.0805.

For TCGAGTAAGTTAGGGGCATTCAGAATGGCGTCGA, the PBM binding z-score came to 1.03.

The sequence CCTACTGGGCCAAAGGTCATTGCTTCCAATGCTC registered a PBM binding z-score of 10.1.

Regarding TTACCAAGGTGAAGATCGTTGATCCCTCTGTAGA, the PBM binding z-score was determined as 0.156.

As to CCAGGCAGGTGAAAGGTAACTCAGTCTGGTACGC, the PBM binding z-score was found to be 4.44.

CCTCGGAGGACAGAAGGTCAGAGGTGTCCGCTTT had a PBM binding z-score of -0.408.

With GCGACTGGGGCAAAGCAGGTTACCATTAGGTTGG, the PBM binding z-score is -0.263.

Sequence TCTCGGAGAACACGAAAGGTCAGAGCTCGACATC registered a PBM binding z-score of 2.43.

As for CCTTACGGGTCAAGAGGTTATAGCACGACGAGCG, the PBM binding z-score amounted to 2.4.

The sequence TAGCCTAGGTCGTGGGCCAGTATACCACGCGAAC had a PBM binding z-score of -0.615.

For the sequence TCATATAGGTAAATGCTAGGTGAAGGTCCGATCT, the PBM binding z-score was 3.86.

Sequence CCGAGTAGGTTATGGGGCATTCTGGCAACGGTGA yielded a PBM binding z-score of 2.03.

TCATATAGGTTAACAGGTGAAAGTCCGTAAGTTA displayed a PBM binding z-score of 4.64.

CCTCGGAGGACAGAAGGTCAGAGATGTCCGCTTT yielded a PBM binding z-score of -0.288.

GCTTGTAGATCAATGTTAAGAAAGACTAAGCTAA returned a PBM binding z-score of -0.425.

Regarding GGAACGAAGGCAAGTTGATAGCAGAGTTTGATGG, the PBM binding z-score was -0.377.

The sequence CCTAGTTGGCCAGGAGGTCACACACCGGATATGA gave a PBM binding z-score of 0.806.

GATACAGGATCAAGGCCAGAGTACGCGTATTGAT yielded a PBM binding z-score of 0.0722.

ATATGTAGGTTATCGAGTCATTCAGTTTGCGCAT registered a PBM binding z-score of 2.

For ACTATCAGTTGACTTAGGGCAACCGATACGACGC, the PBM binding z-score came out at 0.141.

CATACAAGGTCAGCTAGGCCAGAGTAGGGACGGC yielded a PBM binding z-score of 0.947.

Sequence CGTCGAAGTTCAACTAAGGTAACGTAAAGCACGC showed a PBM binding z-score of 0.415.

The sequence ATATGTAGGTTATATCCGGGTCATTCAGGCTATG showed a PBM binding z-score of 1.69.

Consider TCTGGTTGGTCACGGAGGTCACACACGACGGGTA, for which the PBM binding z-score stood at 2.69.

Take TCGAGTAGGTTAGTCGGGGCATGCAGCCAACATA: the PBM binding z-score turned out to be 0.702.

For the sequence CCTAACGGGTCACGAGGTTATAGCACGACGAGCG, the PBM binding z-score came out at 2.76.
